Experimental data published in PubChem BioAssay (NCI).
About 79,000 compounds went through this panel and 15% of them were active in at least one assay; those are over-represented in the sample as a whole. Unmarked numbers belong to inactive results. Activity calls are given as the source filed them. Rule as the data show it: active = growth inhibition above about 70%; inactive = the rest.

How the values were obtained:
[1] = NCI Yeast Anticancer Drug Screen. Data for the rad50 strain (AID 155);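 also: 0% = growth of vehicle-only cultures of the same strain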; details: S. cerevisiae rad50 strain growth inhibition; at 50.0 µM; hits give high values
Outline: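 Growth of the mutant yeast was measured after compound exposure and referenced to vehicle-treated cultures.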

[2] = NCI Yeast Anticancer Drug Screen. Data for the mec2-1 strain (AID 157); details: S. cerevisiae mec2-1 strain, at 50.0 µM, hits give high values
Outline: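 Mutant yeast (mec2-1) grown with compound; growth inhibition relative to vehicle control reported.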

[3] = NCI Yeast Anticancer Drug Screen. Data for the sgs1 mgt1 strain (AID 161);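 also: 0% = growth of cultures given vehicle only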; details: S. cerevisiae sgs1 mgt1 strain, at 50.0 µM, hits give high values
Outline: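 Growth of a repair-deficient yeast mutant was monitored after compound treatment and expressed as inhibition relative to vehicle-treated cultures.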

[4] = NCI Yeast Anticancer Drug Screen. Data for the cln2 rad14 strain (AID 165);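 also: 0% = growth equal to vehicle treated cultures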; details: S. cerevisiae cln2 rad14 strain, at 50.0 µM, hits give high values
Outline: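 Readout is yeast growth inhibition versus vehicle-treated controls, using a strain with cln2 and rad14 alterations exposed to compound.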

[5] = NCI Yeast Anticancer Drug Screen. Data for the bub3 strain (AID 167); details: S. cerevisiae bub3 mutant strain, at 50.0 µM, hits give high values
Outline: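 Whole-cell yeast assay. The mutant strain was incubated with compounds, and growth inhibition was determined by comparison with vehicle-treated cells.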

[6] = NCI Yeast Anticancer Drug Screen. Data for the mlh1 rad18 strain (AID 175); details: S. cerevisiae mlh1 rad18 strain growth inhibition; at 50.0 µM; hits give high values
Outline: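 Genetically defined yeast (DNA repair-deficient) exposed to compounds; growth inhibition determined relative to vehicle.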

Structure (SMILES) | growth inhibition [1] | growth inhibition [2] | growth inhibition [3] | growth inhibition [4] | growth inhibition [5] | growth inhibition [6]
CNc1ccc([N+](=O)[O-])cc1C(=O)OC | 8% | -6.1% | -8.55% | -46.2% | -22.9% | 22.9%
O=C(Cn1c(=O)oc2ccc(C(=O)c3cccc(Cl)c3)cc21)c1ccccc1 | -47.4% | -3.15% | -20.6% | -19.5% | 11.3% | -28.1%
COc1cccc2c1C(=O)c1c(O)c3c(c(O)c1C2=O)C[C@@](O)(c1csc(-c2ccncc2)n1)C[C@@H]3OC1CC(N)C(O)C(C)O1 (some centres not stated) | 22.8% | 15.4% | 17.2% | 32.2% | -2.25% | 25.8%
C/C(CC(=O)c1ccccc1)=C1\C(=O)NN(c2ccccc2)C1=O | 60.5% | 47.5% | 67.7% | 56.9% | 64.6% | 60.1%
C=C(Cl)COC(=O)C(C)O (configuration not stated) | 3% | -12.2% | -7.55% | 24.4% | -7.4% | 8.95%
Cc1cc(COCCN(C)C)on1 | -3.5% | 14.2% | 14.9% | -3.95% | 11.8% | 4.35%
O=C(NC(CC(NC(=O)OCc1ccccc1)NC(=O)OCc1ccccc1)NC(=O)OCc1ccccc1)OCc1ccccc1 | -2.55% | 7.1% | -0.1% | 5.6% | 0.85% | -4.55%
Nc1ccccc1N1C(=O)C(Cl)=C(Cl)C1=O | 39.5% | 5.4% | 21.5% | 14.2% | 3% | 44%
CC(=O)c1ccc(NC(=O)CSc2nc(C)nc3c2sc(=S)n3-c2ccccc2)cc1 | -15.1% | -10.8% | -0.1% | -24.1% | -8.2% | -22.1%
CN(N=O)c1nc2c(C(N)=O)ncn2s1 | 10.2% | 16.4% | 4.95% | 2.2% | 13.9% | 24.1%
O=C(Nc1nc(=S)c2c(ncn2CCO)[nH]1)c1ccccc1 | 4.95% | -14% | 8.6% | 12.9% | 4.7% | -0.7%
CC1=NN(c2nc(N)nc(CSc3cc(Cl)c(C)cc3S(N)(=O)=O)n2)C(C)(C)C1 | -15.5% | -8.7% | 12.2% | -8.35% | -18.1% | -4.95%
c1ccc(N=C(N2CCCC2)N(CCN2CCCC2)c2ccccc2)cc1 | -39.4% | -58.1% | -36.4% | 1.35% | -14.2% | -28.2%
CC(C)(C)c1ccc(O)c(Cl)c1 | -15.8% | -7.65% | -5.9% | -7.85% | -11.1% | 10.2%
c1ccc(N2CCN(c3ccccc3)C2)cc1 | -33.8% | -13.3% | -12.8% | 8.65% | 9.1% | 11.5%
O=C(O)CSC(CC(=O)O)C(=O)O (configuration not stated) | 10.3% | -9.4% | 17.7% | 8.85% | 21.6% | 4.25%
O=C(O)CN1C(=O)/C(=C\c2ccc3ccccc3n2)SC1=S | 1.9% | 18.9% | 2.85% | -14.1% | 0.4% | 20.6%
Cc1nc(/N=C(/N)N(C)C)[nH]c(=O)c1C | 1.7% | -27.6% | -11.6% | 3.7% | 4.05% | 19.9%
CCCC(=O)Oc1ccc(Cl)cc1C | -2.3% | -1.05% | 2.85% | -57.6% | -13.6% | -3.85%

Structure (SMILES) | growth inhibition [1] | growth inhibition [2] | growth inhibition [3] | growth inhibition [4] | growth inhibition [5] | growth inhibition [6]
c1ccc(N2C3Sc4ncccc4C2Sc2ncccc23)cc1 | -20.4% | 2.8% | 16.6% | 6.1% | -1.05% | 7.85%
Cc1ccc(C)c2c1CCc1cc3ccccc3nc1-2 | 26.4% | -7.5% | 11.8% | 7.9% | 30.2% | 13.8%
Fc1ccccc1-c1nnc(-c2ccccc2F)o1 | 1.65% | 8.3% | 6.85% | 10.8% | 48.2% | 1.3%
Cc1cccc(NC(=O)Oc2cc(C)c(Cl)cc2C(C)C)c1 | 93% (active) | 98.9% (active) | 96.8% (active) | 93.3% (active) | 98.5% (active) | 98% (active)
CCOC(=O)C1Sc2c(c(=O)n(C)c3ccccc23)C1=O (configuration not stated) | 34.1% | 36.6% | 34.1% | 40.7% | -8.45% | 41.2%
Cn1c(-c2ccc(/C=N/N=C(N)N)cc2)c[n+]2ccccc12 | 8.85% | 4.3% | 4% | 0.8% | -3.85% | 32.5%
Nc1ccc(P(=O)(Nc2ccc3ccccc3c2)Nc2ccc3ccccc3c2)cc1 | 83.2% (active) | 67.5% | 89.2% (active) | 79.9% (active) | 83.2% (active) | 91.2% (active)
O=C(OCCc1ccccc1)C(O)c1ccccc1 (configuration not stated) | 11.3% | -6.05% | 3% | 10.7% | 6.6% | -1.3%
CCC(C)C(N=C1N=CNC2=NC=NC12)C(=O)O (configuration not stated) | 0.45% | -27.8% | -2.6% | 6.5% | -10.6% | -4.1%
Cc1ccc(C(=O)NO)cc1 | 28.8% | -5.6% | 7.65% | -4.65% | 13.8% | 17.5%
C1Cc2nnnn2C1 | -7.4% | -20.1% | 0.9% | -2.85% | -7.95% | 12.6%
O=CC(=O)c1ccc(Br)cc1 | 13.7% | 19.2% | 13.2% | -1.05% | -7.15% | 19.4%
CCOC(=O)C1(C)CCC(C(=O)OC)C1=O (configuration not stated) | -36.1% | -31.1% | -54.8% | -5.45% | -59.6% | -18.1%
CCOC(=O)c1c(C)c(C)n2c1NC(=O)C2 | -4.5% | -4.6% | -37.5% | -36.8% | -30.6% | -13.9%
CCOC(=O)C(CO)NC(=O)c1cnc2ccccc2c1 (configuration not stated) | 16.4% | 1.65% | 13.1% | -29.8% | -30.4% | 12.8%
CC(C(=O)O)C(=O)NNc1ccccc1 (configuration not stated) | 7.8% | -17.9% | -6.7% | 8.4% | -2.1% | -16.4%
Cc1ccc(C2OC2C(=O)c2ccccc2)cc1 (configuration not stated) | 0.05% | 0.25% | -19.5% | -48.5% | -36% | 5.85%
CSc1c2c(c(C)c3c1[nH]c1ccccc13)C=NCC2 | 10.8% | 13.8% | 8.6% | -83.2% | 14% | 17.7%
